# Rows were chosen to be rich in hits. Some 1.5% of all compounds tested hit in one or more screens of this group.
# NadD block = blocks S. aureus nicotinate mononucleotide adenylyltransferase; purified NadD enzyme, colorimetric absorbance read-out; hit rate 0.78% among 360,000; AID 602399; inhibition, % at 20 µM; in the data active means inhibition above about 26%
# GC-B act = GC-B (human) receptor activation. P20594. HEK293-GC-B cells, CNP EC30, cGMP TR-FRET; 0% at EC30 CNP, 100% saturating CNP. activation, % at 10 µM. hit rate 0.11% among 370,000. AID 1920062;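 active means activation at 10 µM reaching about 35% in either raw or pattern-adjusted values, limit read from the data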
# Neddyl block = cullin neddylation inhibition; P61081+Q13564; TR-FRET cullin neddylation, biochemical; inhibition, % at 25 µM; hit rate 0.58% among 360,000; in the data active means inhibition above about 36%
# GC-A act = GC-A (human) enzyme activation. HEK293 GC-A cells, cGMP TR-FRET, EC30 ANP; 0% at EC30 ANP, 100% saturating ANP. activation, % at 10 µM. hit rate 0.14% among 370,000. AID 1671463; in the data active means activation above about 40%
# * = called active by the depositor; / = not tested or not shown.
SMILES,NadD block,GC-B act,Neddyl block,GC-A act
O=C(CSc1nc(=O)n2ccccc2n1)N1N=C(c2cccs2)CC1c1ccc(F)cc1 (configuration not stated),12.8,-3.2,-6.2,-3.8
CC(C)n1ncc2c(C(=O)NCCc3ccc(S(N)(=O)=O)cc3)cc(C3CC3)nc21,1.1,-2.8,64.3*,-2.8
O=C1C(F)=CC(COC(c2ccccc2)(c2ccccc2)c2ccccc2)OC1n1cc(F)c(=O)[nH]c1=O (configuration not stated),50.6*,-13.9,-5.6,-36.7
CC(C)(C)OC(=O)N1CCC2CCN(CCc3ccccc3)CC21 (configuration not stated),/,4.6,/,1.8
Oc1cccc(Nc2ncnc3c2oc2ccccc23)c1,-2.1,0.1,47.6*,-0.9
O=C(OC12CCCN(C1)/C(=C/c1cccnc1)C2)c1cccc(F)c1 (configuration not stated),/,-2.4,/,-1.1
COc1ccccc1-c1c(C)nn2c(N3CCC(C)CC3)cc(C)nc12,1.9,-6.3,38.3*,-1.7
O=C(/C=C/c1ccc(Cl)cc1Cl)OCC(=O)N1CCCC1,0.0,-3.1,-5.2,40.8*
CCc1c(C)nc2c(-c3ccccc3)c[nH]n2c1=O,1.3,-4.1,43.1*,-1.5
Cc1ccc(C2CC(=O)Oc3cc(O)ccc32)cc1 (configuration not stated),-2.1,10.1,-5.3,57.0*
COc1ccc(OC)c(NC(=O)Nc2ccc(O)c3ccccc23)c1,1.3,-18.1,40.4*,-22.5
COc1ccc(C2OCC(C)(C)CO2)cc1OC,-3.7,6.5,-5.7,4.0
Cc1cccc(Cn2cc(COC(=O)NCCc3ccccc3)nn2)c1,/,17.7,/,2.6
CC(=O)c1cc(-c2ccc3nonc3c2)c(=O)n2c1CCC2,/,0.0,/,-0.5
CNc1cncc(C(=O)O)c1,1.6,1.9,40.2*,-1.1
CCc1nnc(NC(=O)c2cccc(S(=O)(=O)N3CCN(c4ccccc4)CC3)c2)s1,15.4,-1.3,-7.3,1.2
O=C(NC1CCCCN(Cc2ccc(Cl)cc2)C1=O)c1ccc2ccccc2c1 (configuration not stated),/,-1.6,/,-2.2
COc1ccccc1-c1cc(C(F)(F)F)nc(S(C)(=O)=O)n1,0.6,5.4,/,76.8*
O=C1C(NS(=O)(=O)c2cccs2)=C(N2CCN(c3cccc(Cl)c3)CC2)C(=O)c2ccccc21,30.3*,-15.9,-28.5,4.3
COc1ccc(C2NC(=O)c3sc4nc(C)c(C(C)=O)c(-c5ccc(Cl)cc5)c4c3N2)cc1 (configuration not stated),21.3,30.8,-164.2,46.4*
C=CCOc1c(CNc2ccc3[nH]c(=O)[nH]c3c2)cccc1OC,6.5,-9.2,9.1,-6.5
CC(C)CNS(=O)(=O)CC1NCc2cc3c(cc21)OCO3 (configuration not stated),/,-1.0,/,-0.8
COc1ccc(C2c3[nH]c4ccccc4c3CCN2C(=O)c2cc3ncccn3n2)c(F)c1 (configuration not stated),5.9,37.1*,3.6,38.3
COC(=O)[C@]12C[C@H](CC(=O)N3CCSCC3)C(=O)N(Cc3ccc4c(c3)OCO4)C1=C[C@H](C(C)C)O[C@@H]2C1CC1,/,-16.1,/,-11.5
NS(=O)(=O)c1ccc(N/N=C/c2cn(-c3ccccc3)nc2-c2cccs2)cc1,6.9,0.5,/,-5.3
SMILES,NadD block,GC-B act,Neddyl block,GC-A act
COc1cc2c(cc1OC)C1(Nc3c-2c(-c2ccccc2)nn3-c2ccccc2)C(=O)Nc2ccccc21 (configuration not stated),39.8*,-7.2,/,-30.4
Cc1cccc(-c2cccc3c4c([nH]c23)[C@@H]2C[C@H](N(C)C(=O)c3ccccc3F)[C@H]([C@H](C)O)CN2CC4)c1,/,-3.2,/,0.5
Cc1cc2c(c(=O)o1)[C@@]1(C(=O)N(C)c3ccc([N+](=O)[O-])cc31)C1=C(CCCC1=O)O2,/,8.2,/,3.5
CCC(=O)Nc1cc2c(C)cc(=O)oc2cc1C,-4.8,6.5,49.7*,2.8
COC(=O)[C@]1(C#N)CC(=O)N(C(C)C)[C@@H]1c1ccccc1,/,-1.9,/,1.1
CC1(C)CC(=O)N(CC(=O)N2CCN(Cc3ccc4c(c3)OCO4)CC2)c2ccccc2S1(=O)=O,/,2.5,/,2.7
O=C(c1ccc(F)cc1Cl)N1CCCC(c2nc(-c3cccs3)no2)C1 (configuration not stated),/,-1.4,/,0.4
O=C(N/N=C/c1ccc([N+](=O)[O-])o1)c1ccccc1-n1cccc1,-1.6,1.1,-13.9,-2.1
CC(=O)N(C)c1cccc(-c2ccc3nnc(C)n3n2)c1,-8.0,-1.9,52.9*,5.7
Cc1cc2c(s1)c1cnn(Cc3c(Cl)ccc(C)c3F)c(=O)c1n2C,/,-9.1,/,1.7
S=c1[nH]nc2ccc3ccccc3n12,3.2,-9.6,38.3*,2.3
O=C(N/N=C/c1cn(-c2ccccc2)nc1-c1cccs1)c1ccncc1,2.5,-0.6,43.6*,-2.4
O=C(c1cccc(F)c1)N1CCCC(c2nc(-c3cccs3)no2)C1 (configuration not stated),/,1.9,/,-3.5
Oc1ccccc1N=Nc1nc(-c2ccccc2)c(-c2ccccc2)[nH]1,34.9*,-9.8,-67.9,-9.6
O=C(NN1C(=O)/C(=C/C=C/c2ccco2)SC1=S)c1ccccc1O,40.4*,-1.3,6.2,-8.2
CCN1C(=S)N[C@@H](c2cccc(F)c2)C(C(=O)OC)=C1C,3.4,45.4*,-6.8,36.4
CCOc1ccc2oc(C(=O)NCc3ccccc3CN3CCCC3)c(C)c2c1,8.6,5.0,51.6*,3.2
CC(COc1ccc(Cl)cc1)CN1CCC(C(O)(c2ccccc2)c2ccccc2)CC1 (configuration not stated),/,-4.6,/,-7.9
COc1cccc2c1C(=O)c1c(O)c3c(c(O)c1C2=O)C[C@@](O)(C(=O)CO)C[C@@H]3O[C@H]1C[C@H](N)[C@@H](O)[C@H](C)O1,57.5*,/,-82.1,/
O=S(=O)(Nc1ccc(-c2nc3ccccc3o2)cc1)c1ccccc1,-3.0,-8.1,42.8*,0.3
CCOC(=O)Nc1ccc2c(c1)[C@]1(CC(=O)N(CC(C)C)C1c1ccccc1)C(=O)N2C (some centres not stated),/,-4.8,/,-0.2
CN(C)c1nc(OCc2ccccc2)c2ncc(=O)[nH]c2n1,-0.6,-6.7,44.4*,0.9
COC(=O)c1cc2c(c3c4cc(OC)ccc4n(S(C)(=O)=O)c13)C(=O)N(C)C2,/,-6.2,/,-12.4
CCOC(=O)C1=C(C)n2c(s/c(=C/c3cccc([N+](=O)[O-])c3)c2=O)=NC1c1ccc(O)c(OC)c1 (configuration not stated),-2.7,5.0,-2.4,6.2
Fc1ccccc1-c1nc2nc3ccccc3nc2n1CC1CCCO1 (configuration not stated),1.4,-0.2,46.3*,-5.5
COC(=O)c1cc2c(c3c4cc(F)ccc4n(S(=O)(=O)c4ccc(C)cc4)c13)C(=O)N(Cc1ccccc1)C2,/,2.0,/,2.4
COC(=O)c1c(-c2ccc(OC)cc2)c2c(c3c4cc(OC)ccc4n(S(=O)(=O)c4ccc(C)cc4)c13)C(=O)N(C)C2,/,-0.6,/,-1.0
